High-throughput results (PubChem BioAssay)
CBFb-RUNX1 inh: CBF-beta/RUNX1 interaction disruption. AlphaScreen CBFb-His/RUNX1-biotin binding, biochemical. 230,000 tested, under 10 active. Potency, µM (doses to about 59.8 µM), inactives show top-dose activity, negative = inhibition, usual class: inhibitors. AID 1477; further: % of control where 0% means no effect
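His-tagged CBF-beta and biotinylated RUNX1 (30 nM each) were premixed 20 min at room temperature, exposed to compound for 15 min, then given nickel-chelate and streptavidin AlphaScreen beads (50 ng each). After 90 min, AlphaScreen signal was read.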
HTT cytoprotect: protects HTT-Q103 PC12 cells, measured by ATP. PC12 HTT-Q103 induced, cytoprotection, ATP luminescence, 40 h. Potency, µM (top dose mostly 56.4 µM), for the others: cytoprotection (ATP increase), most hits filed as activators. hit rate 0.14% among 230,000. AID 1471; further: potency means the concentration at half of the fitted maximal effect; % of control where 0% means no effect; nearly all actives have a fitted effect of over 45% in size
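Rat PC12, Q103 Htt exon1-GFP fusion, ecdysone promoter; tebufenozide inducer 100 nM final; compound titration; qHTS, 1500 cells/well; ATPlite luminescent read.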
PNC inhibitor: inhibitors of perinucleolar compartment assembly | activity change (PNC), negative = inhibition, % at 10 µM | AID 2417 | hit rate 3.1% among 140,000 | PC3M PTB-GFP, PNC prevalence imaging, 16 h; hits give low values;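 active means readout at or below -70, meaning at least 70% loss of cells showing the perinucleolar compartment, a nuclear body marking cancer cells; inconclusive means readout between -30 and a set limit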;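 further: plate controls were DMSO wells for no effect and camptothecin positive control wells for full effect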
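Compounds are pinned in duplicate onto adhered PC3M cells stably expressing GFP-tagged PTB and incubated 16 h at 37 C. Cells are then fixed, nuclei stained with Hoechst, and PNC-positive cells counted.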
HPGD inh: blocks human HPGD enzyme activity. P15428. purified HPGD, NADH fluorescence kinetic, PGE2 substrate. Potency, µM, for the others: top-dose activity change, negative = inhibition, most hits filed as inhibitors. hit rate 4.3% among 150,000. AID 894; active means well fitted inhibition curve with a large enough effect, not every such curve was filed as active; inconclusive means small, poorly fitted or top-dose-only effect, or another doubt; inactive means no such curve, though single readings can be large or run the other way; further: potency means the concentration at half of the fitted maximal effect; on the % scale 0 is the no-effect control and ±100 the full control effect
Target sequence (P15428 whole entry, looked up): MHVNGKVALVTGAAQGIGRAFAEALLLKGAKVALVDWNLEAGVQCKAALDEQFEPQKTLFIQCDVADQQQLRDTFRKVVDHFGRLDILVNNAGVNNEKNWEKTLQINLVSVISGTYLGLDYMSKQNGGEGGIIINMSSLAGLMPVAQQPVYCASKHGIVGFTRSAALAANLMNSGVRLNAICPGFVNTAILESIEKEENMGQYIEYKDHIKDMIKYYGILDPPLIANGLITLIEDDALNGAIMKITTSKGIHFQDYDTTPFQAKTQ
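20 nM HPGD preincubated 15 min at room temperature with compound in 50 mM Tris-HCl pH 8, 0.01% Tween 20. Started with 1 mM NAD+ and 30 uM prostaglandin E2; NADH fluorescence (360/450 nm) read 5 times over 30-s intervals, last minus first.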
HttQ103 aggreg: inhibitors of mutant huntingtin aggregate formation in PC12 cells | PC12 HttQ103-GFP aggregates, Acumen cytometry, 40 h | Potency, µM (series often up to 46.1 µM), for the others: top-dose activity change, negative = inhibition, usual class: inhibitors | hit rate 1.1% among 220,000 | AID 1688; further: potency means the concentration at half of the fitted maximal effect; on the % scale 0 is the no-effect control and ±100 the full control effect; nearly all actives have a fitted effect of over 60% in size
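Aggregate formation scored by laser-scanning cytometer (488 excitation, 500–530 emission) in lysed PC12 cells expressing Q103-GFP after 100 nM tebufenozide induction; library tested in dose series, with ATPLite reagent added in the multiplex.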
ALDH1A1 inh: inhibitors of human aldehyde dehydrogenase 1A1; Purified ALDH1A1, NADH fluorescence, propionaldehyde substrate; P00352; hit rate 7.3% among 220,000; AID 1030; Potency, µM (series often up to 75.3 µM), for inactives: at the top dose activity, negative = inhibition, actives largely listed as inhibitors; active means well fitted inhibition curve with a large enough effect, not every such curve was filed as active; inconclusive means small, poorly fitted or top-dose-only effect, or another doubt; inactive means no such curve, though single readings can be large or run the other way;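 further: potency means the concentration at half of the fitted maximal effect; plate controls were no enzyme wells and a reference inhibitor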
* = called active by the depositor; ? = inconclusive; / = no result shown; [ ] = another dose, or the depositor's remark. Compounds with a hit are over-represented: about 11% of the library has one in this group of screens. Unless noted, the call rests on the fitted dose curve; in most records, active means well fitted curve in the direction sought with a large enough effect; inconclusive means small, poorly fitted or top-dose-only effect, or another doubt; inactive means no such curve, though single readings can be large; an effect the other way counts as inactive or inconclusive.

SMILES	CBFb-RUNX1 inh	HTT cytoprotect	PNC inhibitor	HPGD inh	HttQ103 aggreg	ALDH1A1 inh
N[C@@H](Cn1cc(F)c(=O)[nH]c1=O)C(=O)O	22%[21.7 µM]	-49%[1.9 µM]	/	-8%	/	-5%
CCCCC/C=C\C/C=C\C/C=C\C/C=C\CCCC(=O)O[C@@H](CO)COCCCCCCCCCCCCCCCC	-11%	-17%	/	-8%	/	2%
C[C@@H](C(=O)NCC1CC1)[C@H]1C[C@]1(C)[C@H](NC(=O)OCc1ccccc1)c1ccccc1	-9%[2.36 µM]	9%	-1	-9%	-7%	18µM*
O=C(Nc1ccc(Cl)c(Cl)c1)Nc1nnc(CSc2ccccc2)s1	5%	26%[10 µM]	20	-4%	2.8µM*	12%
O=C(NC1CC2CCCC(C1)N2Cc1ccccc1)C1CCCCC1 (stereo not drawn)	2%	21%[10 µM]	/	/	15%[9.22 µM]	6%
Cc1cc2c(cc(C(=O)NCc3cccnc3)n2Cc2ccc(Cl)cc2)o1	-6%	-24%	-2	18µM*	21%	6.3µM*
C=CCn1c(N)cc(=O)nc1SCC(=O)Nc1ccc2ccccc2c1	1%	2%[10 µM]	22	-7%	-23%	0%
N#CCCSc1nc(N2CCOCC2)c2c(c1C#N)CCCC2	1%	-3%	?	-4%	-23%	13µM*
C/C(CCN1CCCc2nc(C)c(C)cc21)=N\O[C@@H](C)c1cc(-c2c(C)cc(C)cc2C)no1	7%[13.1 µM]	?	/	/	/	4%[13.5 µM]
CC1CN(C(NC(=O)c2ccccc2)C(Cl)(Cl)Cl)CC(C)O1 (stereo not drawn)	0%	-32%	/	/	-11%	-8%
COC(=O)CC1[C@@]2(C)C[C@@]34OC5(C)OC6(CC[C@@]7(C)C(c8ccoc8)OC(=O)C(C(C)=O)C7[C@]6(O5)C(O)[C@@]3(O)C2O)[C@]14C (stereo partly drawn)	/	/	/	-4%	/	-3%
CC(C)(C)C1CCc2onc(C(=O)N3CCOCC3)c2C1 (stereo not drawn)	2%	-3%	-10	-16%	-3%	25µM*
CCC(c1nnnn1CCOC)N(Cc1cc2c(C)cc(C)cc2[nH]c1=O)CC1CCCO1 (stereo not drawn)	1%	-34%	34	-3%	1%	11µM*
COc1cc(C)c(CNc2cccc(C)c2)cc1C	-2%	25%[10 µM]	?	-22%	7%	14µM*
CC1CN(c2nc3c(c(=O)n(Cc4ccc(Cl)cc4)c(=O)n3C)n2C)CC(C)O1 (stereo not drawn)	-6%	-20%	13	-5%	-10%	5%
O=C(c1ccccc1Oc1ccccc1)N1CCN(c2ccccc2)CC1	0%	-21%	20	-21%	-2%	22µM*
O=c1c(CCc2ccccc2)nc2cncnc2n1Cc1ccccc1	/	-52%	/	/	/	25µM*
Cc1nc(N2CCCCC2)sc1C(=O)c1cccc([N+](=O)[O-])c1	-23%	-3%[10 µM]	/	/	-25%	10µM*
COc1ccc(N(C2=NCCCS2)S(=O)(=O)c2ccc(C(C)(C)C)cc2)cc1	12%	2%[10 µM]	/	/	7%[9.22 µM]	0.79µM*
COC(=O)[C@@]1(Cc2ccc(OC)cc2)[C@H]2c3cc(C(=O)N4CCCC4)n(Cc4cc(F)c(F)c(F)c4)c3C[C@H]2CN1C(=O)c1ccccc1	3%	-58%	/	-13%	/	-3%
O=C(NCc1ccncc1)C1COc2ccccc2O1 (stereo not drawn)	1%	-10%	-16	-1%	-16%	4%
O=C(NNC(=S)Nc1ccc(F)cc1)C1CC1c1ccc(Cl)cc1 (stereo not drawn)	18%	/	-18	16µM*	-8%	1%
COCCN(C(=O)CCc1ccc(OC)cc1)c1nnc(-c2ccncc2)s1	-8%	-4%[10 µM]	/	/	0%[9.22 µM]	22µM*
N[C@@H](C(=O)O)[C@H](O)C(=O)O	/	24%[1.9 µM]	/	/	/	/
Cc1nn(CC(=O)Nc2ccc(C(=O)N3CCCC3)cc2)c(=O)c2ccccc12	2%	-9%	-4	14µM*	3%	-15%
CCCN(CCC)C[C@@H]1CCCCN1CCNC(=O)N1c2ccccc2C(=O)Nc2cccnc21	16%[21.7 µM]	-2%	/	-8%	/	1%
CC(C)OCC1CO1 (stereo not drawn)	7%[21.7 µM]	-8%	/	-5%	/	-4%
COc1cc(CNc2ccc(O)cc2)cc(Br)c1OCc1ccccc1F	-1%	-37%[10 µM]	14	-11%	11%	22µM*
